TEAD-YAP inh – TEAD-YAP interaction inhibition; inhibition, % at 9.12 µM; AID 1259422; 640,000 tested, 1.4% active; HEK-TIYL cells, TEAD-Gal4/YAP UAS-luciferase luminescence; in the data active = inhibition above about 32%;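 note: 0% = median of test compound wells and 100% = reference inhibitor wells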
FBW7 activator – activators of human E3 ligase FBW7. AID 1259310. normalized activity (activation), % at 26.1 µM. AlphaScreen FBW7–phospho-cyclin E peptide binding, activator screen. 650,000 tested, 0.13% active; in the data active = normalized activity above about 1.9%;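 note: purified mutant Fbw7 with reduced substrate affinity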
MITF primary – blocks human microphthalmia-associated transcription factor; O75030; AlphaScreen MITF homodimerization, bead proximity signal; inhibition, % at 2.6 µM; 650,000 tested, 0.91% active; in the data active = inhibition above about 50%;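 note: 0% = vehicle wells with protein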
GPR151 activ – activates the human receptor GPR151; Q8TDV0; PathHunter beta-arrestin GPR151 cells, luminescence; activation, % at 11.2 µM; 650,000 tested, 1% active; AID 1508602; in the data active = activation above about 4.9%;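 note: 0% = median of compound wells and 100% = cells with positive control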
Target sequence (Q8TDV0 whole entry, looked up): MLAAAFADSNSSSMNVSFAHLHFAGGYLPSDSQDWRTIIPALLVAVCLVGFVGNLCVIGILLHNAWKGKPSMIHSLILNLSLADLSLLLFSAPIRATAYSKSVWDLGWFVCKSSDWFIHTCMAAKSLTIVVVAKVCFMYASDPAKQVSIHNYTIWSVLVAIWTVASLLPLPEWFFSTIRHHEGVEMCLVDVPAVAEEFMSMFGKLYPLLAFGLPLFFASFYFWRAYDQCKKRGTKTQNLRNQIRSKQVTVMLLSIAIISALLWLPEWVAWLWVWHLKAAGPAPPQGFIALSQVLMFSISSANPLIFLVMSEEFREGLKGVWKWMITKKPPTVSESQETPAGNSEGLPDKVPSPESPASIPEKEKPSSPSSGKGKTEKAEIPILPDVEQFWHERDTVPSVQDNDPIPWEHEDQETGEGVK
MITF inh conf – human MITF inhibition, confirmation. shares compounds with MITF primary. AlphaScreen MITF homodimerization, biotin/His-MITF beads. inhibition, % at 2.6 µM. 4,700 tested, 16% active. AID 1259372;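 active = inhibition above a cutoff derived from the DMSO control wells, cut at about 28% in these data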;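 note: 0% = MITF dimer wells with DMSO only; inhibitors lower the bead chemiluminescence by keeping MITF from dimerizing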
AS interf DR – optically interferes with AlphaScreen signal in dose response; shares compounds with MITF primary; 480 tested, 6% active; AlphaScreen optical interference counterscreen, cell-free; IC50, µM; AID 1259373; call rule not given here
AlphaScreen intf2 – counter-screen: compounds optically interfering with AlphaScreen. shares compounds with MITF primary. LysRS AlphaScreen counterscreen, signal interference, triplicate. inhibition, % at 2.6 µM. 4,700 tested, 7.6% active;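 active = inhibition above a cutoff derived from the DMSO control wells, cut at about 30% in these data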
Starred values were filed as active, the others as inactive; · = no result given. In the library only some 3.5% were active in any assay of this set; here they are far more common.

SMILES	TEAD-YAP inh	FBW7 activator	MITF primary	GPR151 activ	MITF inh conf	AlphaScreen intf2	others
COc1ccc(/C=C2\N=C(c3ccc4c(c3)OCO4)OC2=O)cc1Cl	0	0	69*	-1	74*	10	AS interf DR=>5.4
O=C(COC(=O)c1cccc(N2C(=O)c3ccccc3C2=O)c1)c1ccccc1	-28	0	5	2	·	·
O=C(Cn1cc(C(=O)c2ccco2)c2ccccc21)NCc1cccnc1	5	0	67*	0	62*	-4	AS interf DR=>6.5
S=C(NCc1ccc(Cl)cc1)NCc1cccnc1	7	0	-2	0	·	·
O=C(N/N=C/c1cccc2cccnc12)c1ccncc1	1	0	96*	0	112*	100*
COc1cccc(CNC(=O)c2cc(-c3ccccc3)n(C)c2C)c1OC	11	0	11	0	·	·
Cc1ccc(C)c(NC(=O)CCC(=O)Nc2cc(C)ccc2C)c1	-4	0	7	0	·	·
C=C1C(C(=O)NCc2ccco2)C1C(=O)NCc1ccco1 (stereo not given)	0	0	63*	0	67*	13	AS interf DR=>7.7
Clc1ccc(CN2CCN(Cc3c[nH]c4ccccc34)CC2)cc1	-9	0	75*	-1	84*	9	AS interf DR=>5.9
CNCCCOc1ccc(C)cc1OC	-4	0	52*	2	-2	2
CC(=O)N(C)c1ccc(OCC(O)CN2CCN(Cc3ccccc3)CC2)cc1 (stereo not given)	-7	0	82*	1	8	18
CN1CCC(N(C)Cc2c(F)cccc2Cl)CC1	7	0	53*	4	18	7
O=C(OCc1ccc(Br)cc1)c1ccc(O)cc1	-3	1	15	-1	·	·
COc1ccc(-c2cn3c(NC(=O)CC4CC4)cnc3cn2)cc1	17	0	-6	-1	·	·
CCOC(=O)N1CCN(C(=O)C2CCN(Cc3ccc(OC)c(OC)c3)CC2)CC1	2	0	52*	2	8	22
COC(=O)[C@@H](NC(=O)c1sc2ncnc(NCCN3CCCCC3)c2c1C)C(C)C	-10	0	-9	0	·	·
Cc1ccc2nc(-c3ccc(NC(=O)Cc4ccccc4)cc3)sc2c1	-18	0	-4	1	·	·
CCC(C)(C(=O)NC1CCCCC1)N(CC1CCCO1)C(=O)c1ccc(=O)[nH]c1 (stereo not given)	4	0	79*	-1	-7	-4
Cc1ccc(C(=O)COC(=O)C(C(C)C)N2C(=O)C3C4C=CC(C4)C3C2=O)cc1[N+](=O)[O-] (stereo not given)	-3	0	82*	2	8	11
OCCN(Cc1ccccc1)Cc1cccc(F)c1	-18	1	57*	0	9	9
COc1ccc(OC)c(CN2CCN(C3CCC(C)CC3)CC2)c1 (stereo not given)	2	0	57*	1	9	-4
CCC(=O)N1c2ccccc2C(=C2SC(C(=O)OC)=C(C(=O)OC)S2)C(=S)C1(C)C	3	0	24	-1	·	·
CCc1ccc2nc(SCC(=O)OC)c(C#N)cc2c1	-61	0	5	1	·	·
O=C(Nc1nc2c(s1)CCC2C(=O)NCCCc1ccccc1)c1ccc(F)cc1 (stereo not given)	-10	0	80*	0	4	19
NC(=O)c1[nH]ncc1Nc1nccc(-c2ccccc2)n1	-14	0	6	-1	·	·
SMILES	TEAD-YAP inh	FBW7 activator	MITF primary	GPR151 activ	MITF inh conf	AlphaScreen intf2	others
COc1cc(CN2CCC(C(=O)N3CCCC(C)C3)CC2)cc(Br)c1O (stereo not given)	-1	1	52*	-1	-7	-4
Cc1[nH]c(=O)[nH]c1C(=O)CCCCC(=O)OCC(=O)Nc1ccc(S(N)(=O)=O)cc1	19	-1	95*	2	101*	75*
CCN1CCN(CC(=O)Nc2ccc(F)cc2)CC1	-1	0	83*	0	17	21
COC(=O)C(CC(C)C)NC(=O)CSc1nc2ccccc2o1 (stereo not given)	1	0	16	1	·	·
COc1ccc(NC(=O)CN(C)CC(=O)Nc2cccc(C(C)=O)c2)cc1	1	0	58*	1	-1	5
N#Cc1cc2c(nc1SCC(=O)Nc1ccccc1)CCCC2	-38	0	-7	-1	·	·
CC(Oc1ccccc1F)C(=O)Nc1cccc([N+](=O)[O-])c1 (stereo not given)	5	0	12	0	·	·

Compound activity: PubChem, The Scripps Research Institute Molecular Screening Center
